Measured values: PubChem BioAssay AID1159580 (chemical genetic matrix, 2015)
“And” between values parts separate entries of the source, which are not always exact repeats. Equal values may be shown once. The campaign covered roughly 5,500 compounds. About 2,000 (36%) were called active. Roughly 18% stayed inconclusive and do not appear here. No stated cut-off is given here; in the data, active means normalized growth mostly below about 0.91 (no sharp cut-off); inconclusive means no clear call, values can overlap the other calls; inactive means mostly above about 0.92. This is one part of the list.

Assay: chemical genetic growth profiling, strain panel (AID 1159580);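 further: tested at 20 µM; growth read once vehicle control cultures reached saturation at 30 °C; 1 = growth at the plate median or of vehicle wells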
Conditions: S. cerevisiae deletion strains, growth OD

Measured: normalized growth

CC(=O)CC(c1ccccc1)c1c(O)c2ccccc2oc1=O (configuration not stated)
inactive: locus YAL013W, strain DEP1, stronger effect = lower value 1.01 | locus YAL021C, strain ccr4, stronger effect = lower value 1.01 | locus YAL026C, strain drs2, stronger effect = lower value 0.991 | locus YAL030W, strain snc1, stronger effect = lower value 0.991 | locus YBL061C, strain skt5, stronger effect = lower value 0.998 | locus YBR009C, strain hhf1, stronger effect = lower value 1 | locus YBR021W, strain FUR4, stronger effect = lower value 0.996 | locus YBR023C, strain chs3, stronger effect = lower value 0.996 | locus YBR171W, strain sec66, stronger effect = lower value 0.991 | locus YBR229C, strain ROT2, stronger effect = lower value 1 | locus YBR231C, strain swc5, stronger effect = lower value 1 | locus YBR279W, strain paf1, stronger effect = lower value 0.993 | locus YCL011C, strain gbp2, stronger effect = lower value 0.999 | locus YCL016C, strain dcc1, stronger effect = lower value 0.994 | locus YCL029C, strain bik1, stronger effect = lower value 1.03 | locus YCL061C, strain MRC1, stronger effect = lower value 1 | locus YCL069W, strain vba3, stronger effect = lower value 1 | locus YCR088W, strain abp1, stronger effect = lower value 1 | locus YDL005C, strain med2, stronger effect = lower value 0.999 | locus YDL035C, strain GPR1, stronger effect = lower value 1.02 | locus YDL040C, strain nat1, stronger effect = lower value 0.994 | locus YDL074C, strain BRE1, stronger effect = lower value 1.02 | locus YDL101C, strain DUN1, stronger effect = lower value 1.02 | locus YDL134C, strain PPH21, stronger effect = lower value 1.01 | locus YDL185W, strain tfp1, stronger effect = lower value 1.01 | locus YDL192W, strain arf1, stronger effect = lower value 1.02 | locus YDR001C, strain nth1, stronger effect = lower value 0.993 | locus YDR069C, strain doa4, stronger effect = lower value 1 | locus YDR101C, strain arx1, stronger effect = lower value 1.02 | locus YDR137W, strain rgp1, stronger effect = lower value 0.867 | locus YDR150W, strain NUM1, stronger effect = lower value 1.01 | locus YDR159W, strain sac3, stronger effect = lower value 1.02 | locus YDR162C, strain NBP2, stronger effect = lower value 1.03 | locus YDR195W, strain ref2 1.01 | locus YDR297W, strain sur2, stronger effect = lower value 1 | locus YDR318W, strain mcm21, stronger effect = lower value 1.03 | locus YDR334W, strain swr1, stronger effect = lower value 1 | locus YDR335W, strain msn5, stronger effect = lower value 1.01 | locus YDR388W, stronger effect = lower value 1 | locus YDR392W, strain spt3, stronger effect = lower value 0.966 | locus YDR502C, strain sam2, stronger effect = lower value 1.01 | locus YEL003W, strain gim4, stronger effect = lower value 1.01 | locus YEL037C, strain rad23, stronger effect = lower value 0.999 | locus YEL061C, strain CIN8 (second series), stronger effect = lower value 0.999 | locus YEL061C, strain CIN8, stronger effect = lower value 1.01 | locus YER015W, strain faa2, stronger effect = lower value 0.987 | locus YER016W, strain bim1, stronger effect = lower value 0.993 | locus YER110C, stronger effect = lower value 1.03 | locus YER111C, strain swi4, stronger effect = lower value 0.999 | locus YER155C, strain BEM2 (second series), stronger effect = lower value 1.01 | locus YER155C, strain BEM2, stronger effect = lower value 1 | locus YER167W, strain BCK2, stronger effect = lower value 1.03 | locus YFR010W, strain ubp6, stronger effect = lower value 1.01 | locus YGL078C, strain dbp3, stronger effect = lower value 1.01 | locus YGL086W, strain mad1, stronger effect = lower value 1.03 | locus YGL167C, strain pmr1, stronger effect = lower value 0.986 | locus YGL173C, strain kem1, stronger effect = lower value 1 | locus YGL227W, strain vid30, stronger effect = lower value 0.988 | locus YGL240W, strain doc1, stronger effect = lower value 1 | locus YGL248W, strain PDE1, stronger effect = lower value 1.01 | locus YGL253W, strain hxk2, stronger effect = lower value 1 | locus YGR078C, strain PAC10, stronger effect = lower value 1.02 | locus YGR135W, strain pre9, stronger effect = lower value 1.02 | locus YGR229C, strain SMI1, stronger effect = lower value 1.02 | locus YGR252W, strain gcn5, stronger effect = lower value 1.06 | locus YHR013C, strain ard1, stronger effect = lower value 1.03 | locus YHR027C, strain rpn1, stronger effect = lower value 0.994 | locus YHR030C, strain SLT2, stronger effect = lower value 1.01 and 0.993 | locus YHR079C, strain IRE1 (second series), stronger effect = lower value 1.01 | locus YHR079C, strain IRE1, stronger effect = lower value 0.982 | locus YHR094C, strain hxt1, stronger effect = lower value 1.02 | locus YHR129C, strain ARP1, stronger effect = lower value 1 | locus YHR142W, strain chs7, stronger effect = lower value 1.01 | locus YHR200W, strain rpn10, stronger effect = lower value 1.02 | locus YIL066C, strain RNR3, stronger effect = lower value 1.02 | locus YIL073C, strain SPO22, stronger effect = lower value 1.1 | locus YIL125W, strain kgd1, stronger effect = lower value 1.01 | locus YIR030C, strain dcg1, stronger effect = lower value 1.02 | locus YJL092W, strain hpr5, stronger effect = lower value 0.996 | locus YJL095W, strain BCK1 (second series), stronger effect = lower value 0.992 | locus YJL095W, strain BCK1, stronger effect = lower value 1.01 and 0.973 | locus YJL115W, strain asf1, stronger effect = lower value 1 | locus YJL129C, strain trk1, stronger effect = lower value 1.02 | locus YJL134W, strain LCB3, stronger effect = lower value 1 | locus YJL154C, strain vps35, stronger effect = lower value 0.995 | locus YJL164C, strain tpk1, stronger effect = lower value 1.01 | locus YJL166W, strain qcr8, stronger effect = lower value 1.01 | locus YJL168C, strain set2, stronger effect = lower value 1 | locus YJL187C, strain SWE1 (second series), stronger effect = lower value 1.02 | locus YJL187C, strain SWE1, stronger effect = lower value 0.989 | locus YJR043C, strain POL32, stronger effect = lower value 1.03 | locus YJR066W, strain TOR1, stronger effect = lower value 0.925
